The results in this text go back to PubChem BioAssay (NCATS).

A short description of test [1]: Viability qHTS for spleen associated tyrosine kinase inhibitor (SYKi) naive MV4-11 cells (AID 1963823). Further: nearly all actives have a fitted effect of over 40% in size. The essentials:
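Read-out: CellTiter-Glo luminescence. Exposure: 72 hr, 37 C, 5% CO2, 95% humidity. Cells: MV4-11 without SYK inhibitor history, 500/well, qHTS format.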
For orientation: qHTS replaces the single test concentration by a dilution series.

Test [2] in a line: Viability qHTS for spleen associated tyrosine kinase inhibitor (SYKi) drug resistant MV4-11 cells (AID 1963824). Further: nearly all actives have a fitted effect of over 35% in size. The essentials: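 SYK inhibitor-resistant MV4-11 AML cells, 500 per well, added to predispensed compounds and incubated 72 hr at 37 C, 5% CO2. Viability measured by CellTiter-Glo luminescence after 10 min at room temperature.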

Records with an inconclusive call do not appear. Values without a mark were called inactive. Calls of active or inactive are those of the source. The call rests on the fitted dose curve; in most records, active means well fitted cell-killing curve with a large enough effect; inconclusive means small, poorly fitted or top-dose-only effect, or effect the other way; inactive means no such curve, though single readings can be large or run the other way.
Potency means the concentration at half of the fitted maximal effect.

Consider `CC1(C)CC[C@]2(C(=O)O[C@@H]3O[C@H](CO)[C@@H](O)[C@H](O)[C@H]3O)CC[C@]3(C)C(=CCC4[C@@]5(C)C[C@H](O)[C@H](O[C@@H]6OC[C@@H](O)[C@H](O)[C@H]6O)[C@@](C)(CO)C5CC[C@]43C)C2C1` (stereo partly specified), for which the viability (% of control) in test [1] is 96.5% [at 9.25 µM]. The viability, % of control in test [2] is 109% [at 9.25 µM].
As to `OC1C=C2C3CN(Cc4cc5c(cc43)OCO5)C2CC1O` (stereo unspecified), the Potency in test [1] and in test [2] was 5.17 µM (active) throughout.
For `Cc1ccc(NS(=O)(=O)c2cc3c(cc2N[C@H](C)CO)NC(=O)CC3)cc1C`, the Potency in test [1] was 20.6 µM (active); in test [2], 14.6 µM (active).
Consider `CC(C)CC1(C(=O)OCc2ccc(O[C@@H]3O[C@H](CO)[C@@H](O)[C@H](O)[C@H]3O)cc2)CC(=O)OC(C(=O)O)CC(=O)OCC2OC(O1)C(OC(=O)/C=C/c1ccc(O)cc1)C(O)C2O` (stereo partly specified), for which the viability (% of control) in test [1] was 90.4% [at 9.25 µM]. The viability, % of control in test [2] was 89.5% [at 9.25 µM].
As to `C[C@@H]1O[C@@H](O[C@H]2[C@@H](OC(=O)[C@]34CCC(C)(C)CC3C3=CCC5[C@@]6(C)C[C@H](O)[C@H](O[C@@H]7O[C@H](C(=O)O)[C@@H](O)[C@H](O)[C@H]7O)[C@@](C)(C(=O)O)C6CC[C@@]5(C)[C@]3(C)CC4)OC[C@H](O)[C@@H]2O)[C@H](O)[C@H](O)[C@H]1O[C@@H]1OC[C@@H](O)[C@H](O)[C@H]1O` (stereo partly specified), the viability (% of control) in test [1] was 77.1% [at 9.25 µM]. The viability, % of control in test [2] is 74.1% [at 9.25 µM].
`CCCCCCc1cccc(NC(=O)[C@H](N)CCP(=O)(O)O)c1`: in test [1], the viability (% of control) is 90.5% [at 9.25 µM]. In test [2], the viability, % of control was 99.2% [at 9.25 µM].
In the case of `C[C@H]1CC[C@@]2(OC1)O[C@H]1CC3C4CC[C@H]5C[C@@H](O)[C@H](O)C[C@]5(C)C4=CC(=O)[C@]3(C)[C@H]1[C@@H]2C` (stereo partly specified), the Potency result in test [1] and in test [2] was “inactive” each time.
Regarding `CC(C)(O)c1ccc2c(c1)C(=O)C[C@H]1[C@](C)(C(=O)O)CCC[C@]21C`, the Potency entry in test [1] and in test [2] was “inactive” throughout.
With `c1ccc2c(-c3cnn4cc(-c5ccc(OCCN6CCOCC6)cc5)cnc34)ccnc2c1`, the values for the Potency in test [1] and in test [2] were 1.02 µM (active) and 1.44 µM (active), respectively.
As for `O=C(C1=CCN2c3c(cccc31)OC[C@H]2CN1CCOCC1)c1cccc2ccccc12`, the Potency was 14.6 µM (active) in test [1] and 18.4 µM (active) in test [2].
With `CNC(=O)[C@@H](c1ccccc1)N1CCc2cc(OC)c(OC)cc2[C@@H]1CCc1ccc(C(F)(F)F)cc1`, the Potency in test [1] and in test [2] was 20.6 µM (active) throughout.
In the case of `OCC1OC(Oc2cc(O)cc(/C=C/c3ccc(O)cc3)c2)C(O)C(O)C1O` (stereo unspecified), the Potency result in test [1] and in test [2] was “inactive” throughout.
Turning to `O=C(O)/C=C/c1ccc(O[C@@H]2O[C@H](CO)[C@@H](O)[C@H](O)[C@H]2O)cc1`, the Potency result in test [1] and in test [2] was “inactive” each time.
Regarding `COC(=O)C1=COC(OC2OC(CO)C(O)C(O)C2O)C2C1C=CC2(O)CO` (stereo unspecified), the Potency result in test [1] and in test [2] was “inactive” throughout.
With `CC(=O)OC1C(O)CC(O[C@@H]2O[C@H](CO)[C@@H](O)[C@H](O)[C@H]2O)C2CCC3C(=O)OC(c4ccoc4)CC3(C)C21` (stereo partly specified), the Potency result in test [1] and in test [2] was “inactive” in each case.
Turning to `CC(=O)OC1C=C(C(=O)O)C2(CO)CCC(C)C(C)(CCc3ccoc3)C2C1` (stereo unspecified), the Potency result in test [1] and in test [2] was “inactive” in each case.
`O=C(NN1CCCCC1)c1nn(-c2ccc(Cl)cc2Cl)c(-c2ccc(C#Cc3ccc(C(F)(F)F)cc3)s2)c1CNS(=O)(=O)N1CCCC1`: the Potency result in test [1] and in test [2] was “inactive” throughout.
Regarding `COC(=O)CC1CC(c2ccc(O)cc2)=NO1` (stereo unspecified), the Potency entry in test [1] and in test [2] was “inactive” in each case.
As to `COC1CC(O[C@H]2CC[C@]3(C)C4CC[C@]5(C)C(C6=CC(=O)OC6)=CCC56OC46CC[C@@H]3C2)OC(C)C1O[C@@H]1O[C@H](CO[C@@H]2O[C@H](CO)[C@@H](O)[C@H](O)[C@H]2O)[C@@H](O)[C@H](O)[C@H]1O` (stereo partly specified), the values for the Potency in test [1] and in test [2] were 1.55 µM (active) and 1.38 µM (active), respectively.
Regarding `C=C1C[C@@]23CC[C@@H]4[C@](C)(C(=O)O)CCC[C@@]4(C)C2=CC[C@H]1C3`, the Potency entry in test [1] and in test [2] was “inactive” throughout.
For `CCOC(=O)C(CCc1ccccc1)NC(C)C(=O)N1C(=O)N(C)CC1C(=O)O` (stereo unspecified), the Potency entry in test [1] and in test [2] was “inactive” throughout.
`CNc1nc(-c2ccc3c(N)n[nH]c3c2)cc(N2C[C@@H](C(=O)NC3CCCCC3)CC[C@H]2C)n1`: the Potency in test [1] was 5.25 µM (active); in test [2], 5.9 µM (active).
As to `C[C@@H]1CC[C@]2(C(=O)O[C@@H]3O[C@H](CO)[C@@H](O)[C@H](O)[C@H]3O)CC[C@]3(C)C(=CCC4[C@@]5(C)C[C@@H](O)[C@H](O)[C@](C)(C(=O)O)C5CC[C@]43C)[C@@H]2[C@]1(C)O` (stereo partly specified), the Potency entry in test [1] and in test [2] was “inactive” throughout.
